# Reference: PubChem BioAssay (NCATS)
# Results filed as inconclusive are left out. Where a call stands in place of a potency, no number is given. Values without a mark were called inactive. The source made the active and inactive calls. Calls come from the whole dose curve; as a rule, active = well fitted curve in the direction sought with a large enough effect; inconclusive = small, poorly fitted or top-dose-only effect, or another doubt; inactive = no such curve, though single readings can be large; an effect the other way counts as inactive or inconclusive.
# Biological target: Rap guanine nucleotide exchange factor 3 (Homo sapiens) (UniProt O95398)
# Sequence (O95398 whole entry, looked up): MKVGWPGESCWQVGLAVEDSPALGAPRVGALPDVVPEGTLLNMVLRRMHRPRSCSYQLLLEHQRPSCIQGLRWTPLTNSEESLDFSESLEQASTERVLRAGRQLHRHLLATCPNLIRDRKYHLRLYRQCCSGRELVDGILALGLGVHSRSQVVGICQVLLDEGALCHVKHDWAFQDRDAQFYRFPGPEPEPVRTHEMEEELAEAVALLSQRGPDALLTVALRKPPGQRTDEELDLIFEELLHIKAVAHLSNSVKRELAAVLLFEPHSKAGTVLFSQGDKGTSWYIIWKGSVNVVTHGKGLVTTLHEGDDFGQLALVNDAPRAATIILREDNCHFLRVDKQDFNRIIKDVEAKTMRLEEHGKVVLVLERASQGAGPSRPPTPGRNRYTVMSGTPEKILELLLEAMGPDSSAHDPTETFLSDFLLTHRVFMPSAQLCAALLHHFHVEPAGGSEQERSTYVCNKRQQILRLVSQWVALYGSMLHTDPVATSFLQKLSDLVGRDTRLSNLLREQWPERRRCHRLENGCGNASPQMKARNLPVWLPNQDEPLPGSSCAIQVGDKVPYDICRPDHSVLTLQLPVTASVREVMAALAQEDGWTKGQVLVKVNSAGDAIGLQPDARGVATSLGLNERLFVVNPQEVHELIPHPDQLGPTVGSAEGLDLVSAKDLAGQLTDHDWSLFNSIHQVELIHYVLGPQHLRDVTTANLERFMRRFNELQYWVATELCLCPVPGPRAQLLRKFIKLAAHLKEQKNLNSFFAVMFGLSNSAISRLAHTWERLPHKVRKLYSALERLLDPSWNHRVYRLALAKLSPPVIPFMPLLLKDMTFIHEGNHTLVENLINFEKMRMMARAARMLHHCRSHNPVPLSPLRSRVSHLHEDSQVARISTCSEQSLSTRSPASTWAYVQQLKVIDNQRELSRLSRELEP
# Assay: Counterscreen qHTS for antagonist of cAMP-regulated guanine nucleotide exchange factor 3 (EPAC1) (AID 1645888);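 note: fluorescence loss as bound BODIPY-GDP is released from Rap1B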
# Details: Rap1B-BODIPY-GDP nucleotide exchange, fluorescence; series mostly up to 154 µM
# How it was run: (§1)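 Rap1B-BODIPY-GDP 250 nM + GDP 50 uM; cpds 7-pt, final 9.74 nM–152 uM (activator mode) or from 7.32 nM upwards (inhibitor mode); RT; FI 480/540 nm at 5 and 30 min, then ± cAMP, reread.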
SMILES,Potency,"activity change, negative = inhibition"
CCN(CC)c1ccc2cc(-c3nc(-c4ccccc4F)no3)c(=O)oc2c1,inactive,
Cc1ccc(-c2cc(C(=O)Nc3ccc4c(c3)OCCO4)c3ccccc3n2)cc1,,3.98% [at 30.8 µM]
C[C@@H]1CN([C@@H](C)CO)S(=O)(=O)c2ccc(Br)cc2O[C@H]1CN(C)Cc1ccccc1F,inactive,
COCCn1c(=N)c(C(=O)NC2CCCC2)cc2c(=O)n3cc(C)ccc3nc21,inactive,
COc1ccc(C2C=C(c3ccccc3)Nc3nnnn32)cc1 (configuration not stated),inactive,
CC(=O)/C(=C/N(C)C)Sc1ccc(C)cc1,inactive,
Cc1ccc(C(=O)NCCCNC(=O)c2ccco2)cn1,inactive,
CC(C)(C)c1ccc(OCCC(=O)OCC(=O)Nc2ccc(N3CCOCC3)cc2)cc1,inactive,
CC1(C(=O)NS(=O)(=O)c2ccc(Cl)s2)CCN1C(=O)C1(c2ccc(Cl)cc2)CCC1 (configuration not stated),inactive,
C#CC(c1ccccc1)(c1ccccc1)n1ccnc1,inactive,
O=C(O)CCn1cc(/C=C2\NC(=S)N(c3ccccc3)C2=O)c(-c2ccc(Br)cc2)n1,inactive,
COc1ccc(/C=C2/SC(=S)N(c3ccc(S(=O)(=O)Nc4nccs4)cc3)C2=O)cc1,inactive,
COc1ccc(OC)c(NC(=O)CN(C)CCOc2ccc(Br)cc2)c1,inactive,
COCCCN1C(=O)C(CC(=O)NCc2cccc3ccccc23)CC(C(=O)N2CCCCCC2)=C1C (configuration not stated),inactive,
CC(=N\NC(=O)c1ccccc1)/C(=N/O)C(=O)Nc1ccccc1,,9.03% [at 30.8 µM]
COC(=O)c1cc2oc(C)cc2n1Cc1c(C)cc(C)cc1C,inactive,
COc1ccc(N2CCN(C(=O)c3cc(C)on3)CC2)cc1,inactive,
CS(=O)(=O)c1ccc2c(c1)sc1nc(=O)c(/C=C3/C=CC(=O)C(O)=C3)c(N)n12,inactive,
CCNC(=O)C1(C)CCN(C(=O)c2ccc(C(=O)OC)cc2)C1 (configuration not stated),inactive,
COc1ccc(C(C)=O)cc1COc1ccc(F)cc1,,5.38% [at 30.8 µM]

SMILES,Potency,"activity change, negative = inhibition"
O=C(O)c1ccccc1N/N=C/C1=C(N2CCOCC2)C(=C\c2ccccc2)/CC1,inactive,
CCCCOC(=O)CSc1nnc(-c2ccc(Cl)cc2Cl)o1,,-4.49% [at 30.8 µM]
CC(=O)Nc1ccc(C=NNc2ccc(S(=O)(=O)Nc3ccccc3C(=O)O)cc2[N+](=O)[O-])cc1,,0.935% [at 30.8 µM]
CC1=NN(c2ccccc2)C(=O)C1/C=C1\NC(=S)NC1=O (configuration not stated),inactive,
CCN1C/C(=C/c2ccc(N3CCOCC3)cc2)C(=O)/C(=C/c2ccc(N3CCOCC3)cc2)C1,inactive,
C=CCSc1nc(-c2ccc(OC)cc2)c(C#N)c(=O)n1CC=C,,-30% [at 30.8 µM]
CCN(CC)CCn1c2c(c(SCC(=O)Nc3nc4ccccc4s3)nc1=O)CCCC2,inactive,
O=C1CC(=O)N(CCc2ccccc2)C(=O)N1CCc1ccccc1,inactive,
CCOC(=O)c1sc(N2C(=O)C(O)=C(C(=O)c3ccco3)C2c2cccc([N+](=O)[O-])c2)nc1C (configuration not stated),inactive,
CCCCOc1ccccc1NC(=O)Cn1c(-c2cncs2)nc2ccccc21,inactive,
CC(NCc1cccn1C)c1ccccc1 (configuration not stated),inactive,
N#Cc1c(NC(=O)c2ccccc2)sc2c1CCCCC2,,2.87% [at 30.8 µM]
CCOC(=O)C1=C(C)OC(N)=C(C#N)C1c1ccc(OC)c(CSc2ccccn2)c1 (configuration not stated),,-6.88% [at 30.8 µM]
COc1ccc(-c2cc(C(F)F)n3ncc(C(=O)N4CCc5ccccc54)c3n2)cc1,inactive,
CN(C)CC/C=C1/c2ccccc2Sc2c(O)cc(Cl)cc21,inactive,
CC(C)(C)c1cc(NC(=O)COC(=O)c2ccc(O)cc2O)n(-c2ccccc2)n1,,-16.3% [at 30.8 µM]
COc1ccc(-c2nc3n(c(=O)c2C#N)CCS3)cc1,,-1.96% [at 30.8 µM]
Cc1cscc1-c1ccc(C(=O)Nc2c(C)cccc2C)o1,,-5.01% [at 30.8 µM]
COC(=O)c1c(NC(=O)c2c(OC)cccc2OC)sc2c1CCCC2,inactive,
Cc1cccc(C(=O)Nc2ccc3c(c2)ncn3C)c1,inactive,

# Biological target: Rap guanine nucleotide exchange factor 3 (Homo sapiens) (UniProt O95398)
# Assay: Counterscreen qHTS for agonist of cAMP-regulated guanine nucleotide exchange factor 3 (EPAC1) (AID 1645889); note: nearly all actives have a fitted effect of over 40% in size; note: potency is the fitted concentration of half-maximal effect
# Details: EPAC1 Rap1B-BODIPY-GDP exchange, fluorescence; series mostly up to 154 µM
# How it was run: as §1
SMILES,Potency,activation
CC1(C(=O)NS(=O)(=O)c2ccc(Cl)s2)CCN1C(=O)C1(c2ccc(Cl)cc2)CCC1 (configuration not stated),inactive,
CC(=N\NC(=O)c1ccccc1)/C(=N/O)C(=O)Nc1ccccc1,,27.9% [at 30.8 µM]
CCCCOC(=O)CSc1nnc(-c2ccc(Cl)cc2Cl)o1,,14.1% [at 30.8 µM]
CC(=O)Nc1ccc(C=NNc2ccc(S(=O)(=O)Nc3ccccc3C(=O)O)cc2[N+](=O)[O-])cc1,,13.4% [at 30.8 µM]
CCN1C/C(=C/c2ccc(N3CCOCC3)cc2)C(=O)/C(=C/c2ccc(N3CCOCC3)cc2)C1,39.8 µM (active),
C=CCSc1nc(-c2ccc(OC)cc2)c(C#N)c(=O)n1CC=C,,-17.1% [at 30.8 µM]
CC(NCc1cccn1C)c1ccccc1 (configuration not stated),inactive,
